Source: PubChem (National Center for Advancing Translational Sciences (NCATS))
ELG1 DNA repair: blocks ELG1-dependent DNA repair in HEK293T cells; HEK293T ELG1-luciferase reporter, luminescence, 16 h; DNA damage induced by 5-fluorouridine; Potency, µM (doses to about 46.1 µM), for inactives: at the highest dose activity change, negative = inhibition, usual class: inhibitors; 330,000 compounds, 2.3% hits; note: potency is the fitted concentration of half-maximal effect; nearly all actives have a fitted effect of over 55% in size
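5-Fluorouridine DNA damage + compound/DMSO, 2,000 cells/well, 16 h, 37 °C/5% CO2. ONE-Glo, 30 min RT, luminescence. Readout = decrease in reporter signal.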
TDP1 cell noCPT: qHTS for Inhibitors of human tyrosyl-DNA phosphodiesterase 1 (TDP1): qHTS in cells in absence of CPT; DT40 Tdp1-/- hTDP1 cells, no CPT, ATP luminescence, 48 h; Potency, µM (titrated, usually from 46.2 µM), for the others: top-dose activity change, negative = growth inhibition, hits mostly inhibitors; 420,000 compounds, 15% hits; AID 686978, 2013; note: potency is the fitted concentration of half-maximal effect; nearly all actives have a fitted effect of over 55% in size
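Luminescent ATP content (CellTiter-Glo) served as the growth readout. Knockout chicken DT40 cells expressing human TDP1 were exposed to compounds without camptothecin for a minimum 48 hr at 37 °C.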
HT1080 IDH1KD tx: HT-1080 IDH1 knockdown cell toxicity (counter line); HT-1080 IDH1 knockdown viability, ATP luminescence, 48 h; Potency, µM (top dose mostly 46.1 µM), inactives show top-dose activity, negative = toxicity, hits mostly cytotoxic; 360,000 compounds, 2% hits; AID 686971;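 note: potency is the fitted concentration of half-maximal effect; 0% = DMSO wells and -100% = cell-free medium wells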
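Using the IDH1-knockdown HT-1080 line run in the same batch and compound series as the NT line, viability after 48 h at 37 °C was determined by CellTiter-Glo luminescence and expressed as % activity.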
HT1080-NT tox: kills 2HG-producing HT-1080-NT fibrosarcoma cells | HT-1080-NT fibrosarcoma viability, CellTiter-Glo ATP luminescence, 48 h | Potency, µM (series often up to 46.1 µM), for inactives: top-dose activity, negative = less viability, usual class: cytotoxic | 360,000 compounds, 1.6% hits;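 note: NT is the 2HG producing partner of a matched IDH1 knockdown line; potency is the fitted concentration of half-maximal effect; 0% = DMSO-treated cells and -100% = media-only wells without cells; nearly all actives have a fitted effect of over 55% in size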
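HT-1080-NT fibrosarcoma cells (2HG-overproducing), 750 cells/well in RPMI with 5% FBS, dosed after 2 h and incubated 48 h at 37C. CellTiter-Glo luminescence normalized to DMSO and no-cell wells; concentration-response curves fitted and classed.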
DT40 TDP1 CPT: growth inhibition of DT40 Tdp1-/-;hTDP1 cells with camptothecin (screen for TDP1 inhibitors); chicken DT40 Tdp1-/-;hTDP1 cells + 20 nM CPT, ATP luminescence, 48 h; Potency, µM (top dose mostly 46.2 µM), for the others: at the top dose activity change, negative = growth inhibition, actives largely listed as inhibitors; 420,000 compounds, 12% hits; note: potency is the fitted concentration of half-maximal effect; nearly all actives have a fitted effect of over 55% in size
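Cell growth measured by CellTiter-Glo luminescence after a minimum 48 h, 37 C compound exposure with 20 nM CPT in Tdp1-knockout DT40 cells stably expressing hTDP1, seeded 400/well; qHTS titration format.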
IL-1B inflam inh: inhibitors of inflammasome signaling (IL-1 beta secretion). THP-1 LPS/ATP IL-1B secretion, AlphaLISA, 16 h; stronger effect = lower value. activity change, % at 57.5 µM. 360,000 compounds, 4.7% hits. AID 743279; in the data active = activity change below about -50%; inconclusive = mostly about -30% to -49%
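Secreted IL-1B measured by AlphaLISA bead assay after 16 h compound exposure of THP-1 cells; compounds (final up to 57.5 uM) added 1 h before LPS (250 ng/mL) and ATP (1.25 mM) stimulation; lower signal means less secretion.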
* hit, by the source's call; i = inactive; ? = inconclusive; · = no result shown; [ ] = another dose, or the depositor's remark. Shown are actives, neighbours in structure and some others; about 19% of the full set was active somewhere. Unless noted, calls come from the whole dose curve; as a rule, active = well fitted curve in the direction sought with a large enough effect; inconclusive = small, poorly fitted or top-dose-only effect, or another doubt; inactive = no such curve, though single readings can be large; an effect the other way counts as inactive or inconclusive. Unless noted, % is set by controls: 0 for no effect and ±100 for the full control effect.

SMILES | ELG1 DNA repair | TDP1 cell noCPT | HT1080 IDH1KD tx | HT1080-NT tox | DT40 TDP1 CPT | IL-1B inflam inh
Cc1[nH]c2c(C)cccc2c1CCNC(=O)c1ccc2c(c1[N+](=O)[O-])C(=O)c1ccccc1C2=O | ? | 8.2µM* | 21µM* | 16µM* | 16µM* | -109*
Cc1noc(C)c1NC(=O)N(C)C[C@@H]1OCc2cnnn2CCCC(=O)N([C@@H](C)CO)C[C@@H]1C | · | 0% | -2% | 0% | -9% | -20
O=C(NCCCNc1ccc(C(F)(F)F)cc1[N+](=O)[O-])c1cc(F)c(F)cc1Cl | ? | 18µM* | ? | ? | ? | -22
CN1CCc2c(sc(NC(=O)c3ccc(C(=O)c4ccccc4)cc3)c2C(N)=O)C1 | -1% | 6% | -20% | -24% | -2% | 0
CCOC(=O)C1=C(C)NC2=C(C(=O)c3ccccc32)C1c1ccc([N+](=O)[O-])o1 (stereo not drawn) | ? | 16µM* | -5% | -27% | 23µM* | -66*
O=C(Nc1nccs1)c1ccc(-c2ccccc2[N+](=O)[O-])o1 | ? | ? | -5% | 1% | ? | -7
CC(C)(C)OC(=O)C[C@@H]1C/C=C\C[C@@H](CC(=O)N(CCO)Cc2ccccc2)C(=O)N[C@@H](c2ccccc2)COC1=O | 15µM* | 23µM* | 1% | -2% | ? | 0
O=C(NNC(=O)c1ccccc1O)c1cc2ccccc2o1 | ? | 23µM* | -11% | -14% | ? | 99
Cn1c(C(=O)NCCc2ccccc2)cc2cc(S(=O)(=O)N3CCCCC3)ccc21 | · | ? | · | · | 15µM* | ·
O=C(NCc1cccc(Cl)c1)c1ccc(CS(=O)Cc2ccc(Cl)cc2)o1 (stereo not drawn) | 13µM* | -3% | -20% | -19% | ? | -74*
COC(=O)c1c(N)n(-c2cc(Cl)cc(Cl)c2)c2nc3ccccc3nc12 | · | 9.2µM* | · | · | 16µM* | ·
O=C(Cc1cccs1)N/N=C/C(Br)=C/c1ccccc1 | ? | ? | ? | ? | ? | -7
CC(=O)N1C(=O)C2(C(C#N)=C(N)Oc3c2c(C)nn3-c2ccccc2)c2ccccc21 (stereo not drawn) | -5% | ? | -3% | -7% | 23µM* | 31
O=c1[nH]c2cccc(Cl)c2n(CCNc2ncc(C(F)(F)F)cc2Cl)c1=O | 20% | ? | ? | 23µM* | ? | -29
C=CCn1c(O)c(N=Nc2nc3ccccc3c(=O)n2-c2ccccc2)c2ccccc21 | -28% | 12µM* | -11% | 0% | -30% | 24
CCOc1ccccc1CNCc1c(C(=O)O)n(Cc2ccc(F)cc2)c2cc(C)ccc12 | · | 5.8µM* | · | · | 13µM* | ·
CC(C)(C)c1ccc(CC(=O)N2CCC2(C)C(=O)Nc2cccc3ccccc23)cc1 (stereo not drawn) | · | ? | ? | ? | ? | 12
CCOC(=O)CC(NC(=O)c1ccc(C)cc1)c1ccc(OC)cc1 (stereo not drawn) | -7% | -23% | -6% | 7% | 7% | 4
Cc1cccc(CCN2C(Nc3ccccc3)=NC[C@@H]2CC(C)C)c1 | -5% | 21µM* | -28% | ? | 18µM* | -54*
Cc1ccc(Cc2c(-c3ccccc3)nc3c4ccccc4ccn23)cc1 | · | 21µM* | -2% | -4% | 23µM* | 47
O=C(O)CCCNc1ccc(S(=O)(=O)N2CCCCC2)cc1 | 16% | -5% | 0% | -4% | 1% | -4
C=CCn1c(O)c(N=Nc2ccccc2)c2ccccc21 | 0% | ? | 11% | -5% | ? | 9
C=CCn1c(SCC(=O)Nc2cccc(S(=O)(=O)N(C)c3ccccc3)c2)nnc1C1CC1 | -9% | ? | -9% | -7% | ? | -15
O=C1CC(N(O)C2CC(=O)N(Cc3ccccc3)C2=O)C(=O)N1Cc1ccccc1 (stereo not drawn) | -5% | 10µM* | -2% | 0% | 21µM* | 4
CC12C=CC(=O)C=C1CCC1C3CCC(O)(C(=O)CO)C3(C)CC(O)C12F (stereo not drawn) | · | -6% | ? | ? | -5% | -57*
SMILES | ELG1 DNA repair | TDP1 cell noCPT | HT1080 IDH1KD tx | HT1080-NT tox | DT40 TDP1 CPT | IL-1B inflam inh
O[C@@H]1C[C@H](c2ccc(Cl)cc2)N(Cc2cccs2)C[C@H]1n1cc(-c2ccc(F)cc2)nn1 | · | ? | 14% | 7% | -21% | 43
O=C(C1CCCN1S(=O)(=O)c1cccc2cccnc12)N1CCn2c1nc1ccccc12 (stereo not drawn) | -17% | -17% | 0% | -1% | -4% | -12
Cc1ccc(C)c(S(=O)(=O)N2CCN(C(=O)CCNS(=O)(=O)c3ccc(C)c(C)c3)CC2)c1 | ? | 18µM* | -25% | -9% | ? | -5
Cc1ccc(Cn2c(=N)n(CC(O)c3ccco3)c3ccccc32)cc1 (stereo not drawn) | ? | 16µM* | ? | ? | -84% | -74*
COc1ccc(C2(CNC(=O)c3ccccc3)CCOCC2)cc1 | 5% | -3% | 15% | -2% | -3% | ·
COc1cc(OC)cc(-c2nnc(SCc3c(F)cccc3Cl)o2)c1 | ? | 23µM* | -3% | -12% | ? | -60*
N#Cc1ccccc1S(=O)(=O)N1CCN(Cc2cc3c(cc2Br)OCCO3)CC1 | · | ? | -18% | 0% | 16µM* | -1
CC(C)c1ccc(NC(=O)CSc2nc(=O)n(CCCN3CCOCC3)c3c2CCC3)cc1 | ? | -14% | -11% | -10% | -2% | -63*
CNc1c(Cl)cc(C=O)cc1Cl | · | -10% | · | · | 5% | ·
CC(C)(C)OC(=O)[C@H](Cc1ccccc1)NC(=O)c1nc[nH]c1C(=O)NCc1ccccc1 | -15% | -30% | 4% | 3% | ? | -29
CCOc1ccc(NC(=O)N2CCOc3ccccc32)cc1 | · | -24% | · | · | -27% | ·
COc1cc2c(cc1OC)C(=O)N1[C@H]3c4ccccc4OC[C@@H]3[C@H](c3ccccc3)[C@]1(C)C(=O)N2 | -13% | 15µM* | -15% | 4% | ? | ?
CN(C(=O)COC(=O)c1cn(-c2ccccc2)nc1-c1ccccc1)C1CCS(=O)(=O)C1 (stereo not drawn) | -12% | -4% | -1% | -1% | -17% | 1
C/C=C/c1cccc(-c2nc(C(=O)N3CCOCC3)cc3c2[C@H](CCO)N(C(=O)NC(C)C)C3)c1 | · | -19% | 24% | 11% | -15% | -19
CCC(=O)NC(c1cccs1)c1cc([N+](=O)[O-])c2cccnc2c1O (stereo not drawn) | -14% | ? | 13µM* | ? | 21µM* | 32
